Rows were chosen to be rich in hits. Some 19% of all compounds tested hit in one or more screens of this group.
HT1080-NT tox: qHTS for induction of synthetic lethality in tumor cells producing 2HG: qHTS for the HT-1080-NT fibrosarcoma cell line | HT-1080-NT fibrosarcoma viability, CellTiter-Glo ATP luminescence, 48 h | Potency, µM (doses to about 46.1 µM), for inactives: top-dose activity, negative = less viability, hits mostly cytotoxic | 360,000 tested, 1.6% active;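 further: NT is the 2HG producing partner of a matched IDH1 knockdown line; 0% = DMSO-treated cells and -100% = media-only wells without cells; nearly all actives have a fitted effect of over 55% in size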
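750 cells/well, RPMI + 5% FBS; 2 h settle, compound pin-transfer, 48 h at 37 degrees C. CellTiter-Glo 10 min RT, luminescence. Normalized to DMSO and media-only wells.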
KB-V1 MDR tox: qHTS assay for MDR1-selective chemotherapeutics: Primary screen using the drug-selected MDR subline cells KB-V1 | AID 1347076, 2019 | KB-V1 MDR cells viability, CellTiter-Glo, 72 h | Potency, µM (doses to about 46.1 µM), actives largely listed as cytotoxic | 400,000 tested, 3.4% active; further: nearly all actives have a fitted effect of over 60% in size
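In this primary screen, KB-V1 cells overexpressing P-gp are incubated with library compounds (lowest to highest concentration) for 72 h at 37 degrees C before a luminescent ATP viability read.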
DT40 TDP1 CPT: qHTS for Inhibitors of human tyrosyl-DNA phosphodiesterase 1 (TDP1): qHTS in cells in presence of CPT; 420,000 tested, 12% active; Potency, µM (doses to about 46.2 µM), for inactives: at the highest dose activity change, negative = growth inhibition, most hits filed as inhibitors; AID 686979, 2013; chicken DT40 Tdp1-/-;hTDP1 cells + 20 nM CPT, ATP luminescence, 48 h; further: nearly all actives have a fitted effect of over 55% in size
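Cell growth measured by CellTiter-Glo luminescence after a minimum 48 h, 37 C compound exposure with 20 nM CPT in Tdp1-knockout DT40 cells stably expressing hTDP1, seeded 400/well; qHTS titration format.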
HT1080 IDH1KD tx: qHTS for induction of synthetic lethality in tumor cells producing 2HG: qHTS for the HT-1080-IDH1KD cell line; HT-1080 IDH1 knockdown viability, ATP luminescence, 48 h; AID 686971, 2013; Potency, µM (series often up to 46.1 µM), for inactives: at the top dose activity, negative = toxicity, most hits filed as cytotoxic; 360,000 tested, 2% active;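 further: 0% = DMSO wells and -100% = cell-free medium wells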
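Using the IDH1-knockdown HT-1080 line run in the same batch and compound series as the NT line, viability after 48 h at 37 °C was determined by CellTiter-Glo luminescence and expressed as % activity.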
KB-3-1 tox: qHTS assay for MDR1-selective chemotherapeutics: Primary screen using the parental adenocarcinoma cell KB-3-1. KB-3-1 viability, CellTiter-Glo ATP luminescence, 72 h. Potency, µM (doses to about 46.1 µM), hits mostly cytotoxic. 400,000 tested, 1.4% active; further: nearly all actives have a fitted effect of over 60% in size
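Screening of KB-3-1 cells (DMEM, 10% FBS, phenol-red free) ran from lowest to highest compound concentration; after 72 h at 37 °C viability was read luminescently and curves fitted.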
DT40 TDP1 no CPT: qHTS for Inhibitors of human tyrosyl-DNA phosphodiesterase 1 (TDP1): qHTS in cells in absence of CPT; 420,000 tested, 15% active; Potency, µM (highest dose often 46.2 µM), without a hit: top-dose activity change, negative = growth inhibition, actives largely listed as inhibitors; DT40 Tdp1-/- hTDP1 cells, no CPT, ATP luminescence, 48 h; further: nearly all actives have a fitted effect of over 55% in size
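Growth of hTDP1-complemented DT40 Tdp1-knockout cells is measured by ATP luminescence after at least 48 hr compound exposure at 37 °C, with DMSO substituting for the 20 nM CPT used in the parallel screen.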
Active calls of the source: *; i = inactive; u = inconclusive; x = no result shown; ! = not confirmed by another sample. The call rests on the fitted dose curve; in most records, active means well fitted curve in the direction sought with a large enough effect; inconclusive means small, poorly fitted or top-dose-only effect, or another doubt; inactive means no such curve, though single readings can be large; an effect the other way counts as inactive or inconclusive. Unless noted, on the % scale 0 is the no-effect control and ±100 the full control effect; potency means the concentration at half of the fitted maximal effect.

SMILES	HT1080-NT tox	KB-V1 MDR tox	DT40 TDP1 CPT	HT1080 IDH1KD tx	KB-3-1 tox	DT40 TDP1 no CPT
Cc1c(NS(=O)(=O)c2ccc(Cl)c(C(=O)OCC(=O)NCc3ccco3)c2)c(=O)n(-c2ccccc2)n1C	14%	i	u	4%	i	-16%
CCOC(=O)CSc1nc2ccc(NC(=O)COc3ccccc3)cc2s1	x	i	u	x	i	-19%
Cc1ccc(C(=O)N2c3ccccc3CC2C)o1 (stereo not drawn)	-20%	u	u	-21%	i	-29%
Cc1ccccc1NC(=O)c1c(NC(=O)c2ccncc2)sc2c1CCC(C(C)(C)C)C2 (stereo not drawn)	x	u	18µM*	x	i	6.5µM*
COc1cccc(CN2C(=O)C(C)Oc3ccccc32)c1 (stereo not drawn)	-8%	i	-8%	3%	i	-4%
CCOC(=O)N1CCN(C(=O)c2ccc3c(c2)N(Cc2ccccc2F)C(=O)c2ccccc2S3=O)CC1 (stereo not drawn)	x	i	u	x	i	u
O=C(CN1CCCN(Cc2ccc(F)cc2)S1(=O)=O)NCc1ccccc1Cl	x	i	u	x	i	16µM*
CCN(C[C@H]1N[C@@](Cc2ccccc2)(C(=O)OC)[C@H]2C(=O)N(Cc3ccccc3)C(=O)[C@@H]12)S(=O)(=O)c1ccc(OC)cc1	2%	i	u	3%	i	u
O=c1c2cc(Cl)ccc2[nH]c(=S)n1Cc1ccccn1	11%	i	18µM*	8%	i	u
O=C(NCCCN1CCCCCC1)[C@@H](c1ccccc1)C1CCCCC1	x	x	11µM*	x	x	11µM*
O=C(Cc1csc2nc(-c3ccccc3)cn12)NCc1ccc(F)cc1	x	i	-15%	x	i	-11%
COc1cccc(-c2nc3c(c(SCC(=O)N4CCOCC4)n2)Cc2c(CO)cnc(C)c2O3)c1	-13%	i	21µM*	-21%	i	4.1µM*
O=C(NC(=S)Nc1ccc(CN2CCCCC2)cc1)c1cccc(OCc2ccccc2)c1	u	u	9.2µM*	21µM*	i	12µM*
O=C(NCc1ccc(F)cc1)c1cc(C2CCCCN2C(=O)CCCc2ccccc2)on1 (stereo not drawn)	4%	i	u	0%	i	23µM*
COCCNc1nc2cc(-c3ccc(F)cc3)sc2c(=O)n1C	-4%	u	1%	0%	i	-5%
CCOc1ccccc1CNC(=O)c1cccc(NC(=O)c2nsc3ccccc23)c1	x	i	5.8µM*	x	i	5.2µM*
CCCCOc1cccc(C(=O)NC(=S)Nc2cccnc2)c1	-3%	18µM*	-27%	1%	i	u
COc1ccc(-c2cc3c(=O)n(CC(=O)NCc4ccc(C)cc4)ncn3n2)cc1	-3%	i	7.3µM*	2%	i	6.5µM*
Cc1ccc(CNc2ncnc3c2cnn3-c2ccc(Cl)cc2)cc1	x	i	-29%	x	i	-20%
COc1ccc(-n2nnnc2SCC(=O)Nc2nc3c(s2)CCCC3)cc1	-21%	i	u	18µM*	i	u
CCc1ccc2[nH]c(=O)c(CN(Cc3ccc(OC)cc3)Cc3nnnn3CCOC)cc2c1	-5%	i	18µM*	-4%	i	u
CC(=O)Oc1ccc(/C=c2\sc3ncnn3c2=O)cc1	2%	i	21µM*	1%	i	u
COc1cccc2cc(C(=O)CC3(O)C(=O)N(Cc4ccccc4)c4ccccc43)c(=O)oc12 (stereo not drawn)	-13%	i	13µM*	-2%	i	6.5µM*
COc1cccc(/C=C/c2ccc3cccc(O)c3n2)c1OC	-20%	i	u	u	i	16µM*
CCC(=O)Nc1ccc(S(=O)(=O)NC[C@H]2O[C@@H](n3cc(C)c(=O)[nH]c3=O)C[C@@H]2O)cc1	6%	i	2%	1%	i	4%
SMILES	HT1080-NT tox	KB-V1 MDR tox	DT40 TDP1 CPT	HT1080 IDH1KD tx	KB-3-1 tox	DT40 TDP1 no CPT
CCOc1ccccc1/C=C/c1onc(C)c1S(=O)(=O)N1CCC(C(=O)NC)CC1	0%	i	u	8%	i	u
CCCCCn1c(=NC(=O)c2ccco2)c(C(=O)OCC)cc2c(=O)n3ccccc3nc21	8%	5.2µM*!	16µM*	5%	i	15µM*
NS(=O)(=O)c1ccc(CCNc2nn3c(-c4cccc(OC(F)(F)F)c4)cnc3s2)cc1	8.2µM*	i	12µM*	8.2µM*	u	13µM*
CC(C)c1nc(SCC(=O)Nc2cccc3ccccc23)n[nH]1	14%	i	-20%	8%	i	-19%
CCN1CCN(C(c2cc3cccc(C)c3[nH]c2=O)c2nnnn2Cc2ccccc2)CC1 (stereo not drawn)	6%	i	-30%	2%	i	-21%
COc1ccc(Nc2cc(C)nc3nc(C)nn23)cc1Cl	-11%	i	-18%	-6%	i	-13%
O=C(CSc1nc2c([nH]c3ccccc32)c(=O)n1-c1ccccc1F)Nc1cccc(C(F)(F)F)c1	x	u	21µM*	x	15µM*	16µM*
O=C(COC(=O)c1ccccc1NS(=O)(=O)c1cccs1)NCC12CC3CC(CC(C3)C1)C2	3%	15µM*	u	-9%	i	u
O=C(CSc1nc(-c2ccc(F)cc2)cc(C(F)(F)F)n1)NCc1ccccc1	x	i	-27%	x	i	-30%
CCC(c1nnnn1-c1c(C)cccc1C)N1CCN(c2cccc(C(F)(F)F)n2)CC1 (stereo not drawn)	-5%	i	u	-2%	u	15µM*
Cc1ccc(-c2c(C)sc3ncn(CC(=O)N4CCOCC4)c(=O)c23)cc1C	1%	i	-20%	-19%	i	-18%

Bioassay records as filed in PubChem.
